{
  "source": "PubChem BioAssay (Tox21)",
  "note": "Values without a mark were called inactive. The source made the active and inactive calls. Calls come from the whole dose curve. % is set by controls: 0 for no effect and ±100 for the full control effect; potency is the fitted concentration of half-maximal effect.",
  "data": [
    {"target": "Acetylcholinesterase (Homo sapiens) (UniProt P22303)", "sequence (P22303 whole entry, looked up)": "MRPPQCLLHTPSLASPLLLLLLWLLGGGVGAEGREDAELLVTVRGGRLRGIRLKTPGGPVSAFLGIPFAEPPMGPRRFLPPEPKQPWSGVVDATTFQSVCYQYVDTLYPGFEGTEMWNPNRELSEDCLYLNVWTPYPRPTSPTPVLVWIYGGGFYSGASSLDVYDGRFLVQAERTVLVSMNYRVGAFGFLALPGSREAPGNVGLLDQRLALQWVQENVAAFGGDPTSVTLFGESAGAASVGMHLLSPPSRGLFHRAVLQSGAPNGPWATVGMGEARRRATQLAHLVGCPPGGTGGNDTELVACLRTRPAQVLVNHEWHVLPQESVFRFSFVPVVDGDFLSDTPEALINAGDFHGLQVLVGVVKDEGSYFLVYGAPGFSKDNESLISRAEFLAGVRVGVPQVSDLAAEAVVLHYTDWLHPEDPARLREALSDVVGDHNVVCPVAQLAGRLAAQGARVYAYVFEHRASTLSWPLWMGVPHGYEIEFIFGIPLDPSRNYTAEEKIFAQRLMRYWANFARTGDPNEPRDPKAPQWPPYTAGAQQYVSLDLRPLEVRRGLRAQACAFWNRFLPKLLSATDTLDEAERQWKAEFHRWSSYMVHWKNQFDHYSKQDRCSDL", "test": "Acetylcholinesterase (AChE) small molecule antagonists: enzyme-based qHTS assay (AID 1347397); note: nearly all actives have a fitted effect of over 55% in size", "details": "Potency: AChE enzyme activity inhibition; outcome: AChE enzyme activity inhibition; series mostly up to 115 µM; activity change, negative = inhibition: at the top concentration", "from_the_text": "National Center for Advancing Translational Sciences [NCATS]\nDivision of Preclinical Innovation [DPI]\nU.S. Environmental Protection Agency [EPA]\nNational Institutes of Environmental Health Sciences [NIEHS]\nNational Toxicology Program [NTP]\nU.S. Food and Drug Administration [FDA]\nAcetylcholinesterase (AChE) is the primary cholinesterase in the body that hydrolyzes a key neurotransmitter, acetylcholine. Inhibition of AChE activity can lead to neurotoxicity. The known inhibitors include organophosphorous pesticides (OP), chemical warfare agents, drugs, and various phytochemicals.\nAn enzyme-based assay with the recombinant human AChE and Amplite Colormetric acetylcholinesterase assay kit (AAT Bioquest, Sunnyvale, CA) was used to evaluate the chemicals in the Tox21 10K library that inhibit AChE activity. The assay uses 5, 5-dithiobis-(2-nitrobenzoic acid) (DTNB) to quantify the thiocholine produced from the hydrolysis of acetylthiocholine by AChE.\nTox21 Assay Protocol Summary:\nFor the enzyme-based AChE assay, recombinant human AChE (50 mU/mL) in 4 uL/well was dispensed into black, clear-bottom 1536-well plates using a Multidrop Combi dispenser (Thermo Scientific, MA). Then, 23 nL of compound or DMSO (vehicle control) was transferred into the assay plates by a Pintool Station (Wako Automation, CA). The plates were incubated for 30 min at room temperature, followed by the addition of 4 uL of colorimetric detection cocktail solution (DTNB, acetylthiocholine) into each well using a Flying Reagent Dispenser (Beckman Coulter, CA) and then 10 min incubation at room temperature.", "values": [
      {"smiles": "O=C1C(CCS(=O)c2ccccc2)C(=O)N(c2ccccc2)N1c1ccccc1", "note": "(stereo not given)", "activity change, negative = inhibition": "-0.415% [at 53 µM]"},
      {"smiles": "N[C@@H](COP(=O)(O)O)C(=O)O", "activity change, negative = inhibition": "1.8% [at 23.6 µM]"},
      {"smiles": "CCOC(=O)N1CCC(=C2c3ccc(Cl)cc3CCc3cccnc32)CC1", "Potency": "inactive"},
      {"smiles": "C1CCC2OC2C1", "note": "(stereo not given)", "activity change, negative = inhibition": "0.0008%"},
      {"smiles": "CC(C)COC(=O)c1ccccc1", "activity change, negative = inhibition": "-2.19%"},
      {"smiles": "COc1ccc2c(c1)c(CC(=O)O)c(C)n2C(=O)c1ccc(Cl)cc1", "Potency": "inactive"},
      {"smiles": "CC(C)(CO)[C@@H](O)C(=O)NCCC(=O)O", "activity change, negative = inhibition": "-1.1%"},
      {"smiles": "C[C@]12CCC(=O)C=C1[C@@H]1C[C@@H]1[C@H]1[C@@H]3[C@@H]4C[C@@H]4[C@@]4(CCC(=O)O4)[C@@]3(C)CC[C@@H]12", "activity change, negative = inhibition": "0.135% [at 53 µM]"},
      {"smiles": "Nc1ccc(S(=O)(=O)Nc2ccccn2)cc1", "activity change, negative = inhibition": "-1.8% [at 53 µM]"},
      {"smiles": "CN1Cc2cc(C(=O)N3CCC(C4CCNCC4)CC3)ccc2N[C@@H](CC(=O)O)C1=O", "activity change, negative = inhibition": "-2.08% [at 53 µM]"},
      {"smiles": "CCN=C1C=CC(=C(c2ccc(N(CC)CC)cc2)c2ccc(N(CC)CC)cc2)c2ccccc21", "Potency": "19.9 µM (active)"},
      {"smiles": "C1=Cc2ccccc2C1", "activity change, negative = inhibition": "-0.389%"},
      {"smiles": "CC(=O)CC(C)(C)O", "Potency": "inactive"},
      {"smiles": "CCN(CC)c1ccc(N=Nc2ccccc2)cc1", "activity change, negative = inhibition": "3.83%"},
      {"smiles": "Nc1nnc(-c2cccc(Cl)c2Cl)c(N)n1", "activity change, negative = inhibition": "0% [at 53 µM]"},
      {"smiles": "CCCCCCCC(=O)OC", "Potency": "inactive"},
      {"smiles": "CCN(CC)c1ccc(C(=O)c2ccccc2C(=O)O)c(O)c1", "Potency": "inactive"},
      {"smiles": "Nc1c[n+](N2CCOCC2)no1", "activity change, negative = inhibition": "0.139% [at 53 µM]"},
      {"smiles": "Cn1c(N)nc2nc[nH]c2c1=O", "activity change, negative = inhibition": "-0.409%"},
      {"smiles": "C=CCCCCCCCCC=O", "activity change, negative = inhibition": "-6.52%"},
      {"smiles": "CCOc1ccc([N+](=O)[O-])cc1", "activity change, negative = inhibition": "-16.1%"},
      {"smiles": "CC(C)COC(=O)/C=C/c1ccccc1", "activity change, negative = inhibition": "1.37%"},
      {"smiles": "O=C(O)c1cccc(Oc2ccccc2)c1", "activity change, negative = inhibition": "-0.656%"},
      {"smiles": "CCCCCC(C)=O", "Potency": "inactive"},
      {"smiles": "Nc1ccc(O)c(C(=O)O)c1", "Potency": "inactive"},
      {"smiles": "C=C(C)C(=O)OCCOP(=O)(O)OCCOC(=O)C(=C)C", "activity change, negative = inhibition": "0.507%"},
      {"smiles": "Fc1ccc(Br)cc1", "Potency": "inactive"},
      {"smiles": "CC(C[N+](C)(C)C)OC(N)=O", "note": "(stereo not given)", "activity change, negative = inhibition": "0.0103% [at 53 µM]"},
      {"smiles": "CCC1COC(=O)O1", "note": "(stereo not given)", "activity change, negative = inhibition": "1.17%"},
      {"smiles": "CCCC(=O)Nc1ccc(O)c(C(C)=O)c1", "activity change, negative = inhibition": "0.675% [at 53 µM]"},
      {"smiles": "CCCCC(CC)CCC(CC(C)C)OS(=O)(=O)O", "note": "(stereo not given)", "activity change, negative = inhibition": "0.387%"},
      {"smiles": "C=C1C2CCC(C2)C1(C)C", "note": "(stereo not given)", "Potency": "inactive"},
      {"smiles": "CCCCCC(=O)OCC", "activity change, negative = inhibition": "0.162%"},
      {"smiles": "CCCc1ccccc1O", "activity change, negative = inhibition": "0.146%"},
      {"smiles": "CCCNCCC", "activity change, negative = inhibition": "0.53%"},
      {"smiles": "ClC1=C(Cl)C(Cl)(Cl)C(Cl)=C1Cl", "Potency": "inactive"},
      {"smiles": "N=c1nc(N2CCCCC2)cc(N)n1O", "activity change, negative = inhibition": "0.551% [at 53 µM]"},
      {"smiles": "Nc1ccn([C@H]2CC[C@@H](CO)O2)c(=O)n1", "Potency": "inactive"},
      {"smiles": "COc1ccccc1/C=C/C=O", "Potency": "inactive"},
      {"smiles": "COc1cc(NS(=O)(=O)c2ccc(N)cc2)nc(OC)n1", "activity change, negative = inhibition": "-0.531% [at 53 µM]"}
    ]}
  ]
}
